Values without a mark were called inactive. Records with an inconclusive call do not appear. A call without a number means that no potency is given here. Activity calls are given as the source filed them. Unless noted, the call rests on the fitted dose curve; in most records, active means well fitted curve in the direction sought with a large enough effect; inconclusive means small, poorly fitted or top-dose-only effect, or another doubt; inactive means no such curve, though single readings can be large; an effect the other way counts as inactive or inconclusive.
Experiments:
[1] = AP1 Signaling Pathway (AID 357; active means well fitted curve in either direction with a large enough effect, not every such curve was filed as active;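 further: ME-180 reporter cells stimulated with EGF at its EC50 level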); conditions: ME-180 AP-1-bla reporter, EGF-induced, beta-lactamase ratio, 5 h; at 7.69 µM (top of the series) unless noted
How it was run: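 AP-1-bla ME-180 cells, Opti-MEM + 0.5% dialyzed FBS, plated overnight 37 °C. Cpd titration + EC50 EGF, 5 h 37 °C. CCF4 2.5 h RT; ex 405, em 460/530 ratio → %activity, AC50.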

[2] = target: Cytochrome P450 1A2 (Homo sapiens) (UniProt P05177); assay: p450-cyp1a2 (AID 410; calls by dose curve; further: potency means the concentration at half of the fitted maximal effect)
Cytochrome P450 1A2 (Homo sapiens), sequence (P05177 whole entry, looked up): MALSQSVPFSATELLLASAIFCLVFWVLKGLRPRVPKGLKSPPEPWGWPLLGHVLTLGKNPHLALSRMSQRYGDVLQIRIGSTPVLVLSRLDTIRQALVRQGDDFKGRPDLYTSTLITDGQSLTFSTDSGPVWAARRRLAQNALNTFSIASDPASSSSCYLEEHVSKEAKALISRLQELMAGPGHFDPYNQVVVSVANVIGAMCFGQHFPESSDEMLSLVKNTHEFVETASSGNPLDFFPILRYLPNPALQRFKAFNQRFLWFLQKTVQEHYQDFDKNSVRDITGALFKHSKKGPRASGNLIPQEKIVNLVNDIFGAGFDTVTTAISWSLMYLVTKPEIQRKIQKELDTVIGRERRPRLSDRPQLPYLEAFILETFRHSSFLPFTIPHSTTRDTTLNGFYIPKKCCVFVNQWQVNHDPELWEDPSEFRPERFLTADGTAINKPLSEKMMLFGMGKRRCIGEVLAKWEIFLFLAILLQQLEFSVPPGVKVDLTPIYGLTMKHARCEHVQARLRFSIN
How it was run: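 Human CYP1A2 (20nM) demethylated Luciferin-ME at its Km (100uM) in 100mM KPO4. After 10 min compound preincubation, NADPH regeneration ran the reaction 60 min at room temperature. Luciferin was read by luminescence, normalized to 57 uM furafylline.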

[3] = NFAT Signaling Pathway (AID 444; active means well fitted curve in either direction with a large enough effect, not every such curve was filed as active;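 further: carbachol stimulus at about its EC50 of 1 µM final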); conditions: Jurkat NFAT-bla M1, carbachol, beta-lactamase ratio, 5 h; at 7.69 µM (top of the series) unless noted
How it was run: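 Jurkat cells carrying an NFAT-driven β-lactamase reporter and co-transfected muscarinic M1 receptor were treated with compound plus carbachol (1 uM final, an EC50 level) for 5 h at 37 °C. CCF4 loading followed for 1 h at RT; 460/530 nm ratio gave %activity.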

[4] = Stat Signaling Pathway (AID 446; active means well fitted curve in either direction with a large enough effect, not every such curve was filed as active;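 further: ME-180 cervical cancer cells given 40 pM IL-6 alongside compound; SIE-controlled beta-lactamase reporter measured as 460/530 nm FRET emission ratio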); conditions: ME-180 SIE beta-lactamase reporter, IL-6 stimulated, 5 h; at 7.69 µM (top of the series) unless noted
How it was run: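 IL-6/STAT signaling read in ME-180 cells via an SIE beta-lactamase reporter. Stimulus was 40 pM IL-6 (its AC50) for 5 hrs, so both activation and inhibition register.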

[5] = target: Glucocorticoid receptor (Homo sapiens) (UniProt P04150); assay: GR-EFC Redistribution (AID 451; calls by dose curve; further: potency means the concentration at half of the fitted maximal effect); conditions: CHO-K1 GR-EFC translocation, beta-gal luminescence, 2 h
Glucocorticoid receptor (Homo sapiens), sequence (P04150 whole entry, looked up, the tested form may be a part): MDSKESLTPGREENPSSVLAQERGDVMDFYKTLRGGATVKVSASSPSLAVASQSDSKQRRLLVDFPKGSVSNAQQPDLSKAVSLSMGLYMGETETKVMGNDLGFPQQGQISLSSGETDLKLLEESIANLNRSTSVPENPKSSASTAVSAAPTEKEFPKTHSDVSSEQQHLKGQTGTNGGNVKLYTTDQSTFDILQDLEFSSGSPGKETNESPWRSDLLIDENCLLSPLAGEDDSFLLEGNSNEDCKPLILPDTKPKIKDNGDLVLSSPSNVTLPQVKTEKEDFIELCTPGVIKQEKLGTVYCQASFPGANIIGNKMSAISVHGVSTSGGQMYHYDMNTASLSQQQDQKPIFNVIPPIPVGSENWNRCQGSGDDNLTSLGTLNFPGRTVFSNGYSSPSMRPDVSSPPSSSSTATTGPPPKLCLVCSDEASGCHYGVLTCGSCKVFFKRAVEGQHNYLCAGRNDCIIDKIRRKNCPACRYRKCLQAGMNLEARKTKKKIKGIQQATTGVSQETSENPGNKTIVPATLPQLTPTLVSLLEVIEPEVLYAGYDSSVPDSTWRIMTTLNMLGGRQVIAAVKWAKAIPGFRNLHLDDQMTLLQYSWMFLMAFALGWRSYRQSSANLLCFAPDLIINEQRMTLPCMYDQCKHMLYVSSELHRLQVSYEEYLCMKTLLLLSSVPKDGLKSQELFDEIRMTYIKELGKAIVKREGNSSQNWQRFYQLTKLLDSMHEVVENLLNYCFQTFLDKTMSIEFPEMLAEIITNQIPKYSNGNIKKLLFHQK
How it was run: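 CHO-K1 cells stably expressing nuclear-localized β-gal enzyme acceptor and GR fused C-terminally to the enzyme donor fragment; ligand-driven nuclear translocation restores β-gal by complementation. Compounds titrated up to 46 uM final, 2 h at 37 °C; luminescence read.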

[6] = target: Mitogen-activated protein kinase 10 (Mus musculus) (UniProt Q61831); assay: JNK3 AlphaScreen Assay (AID 530; active means well fitted curve in either direction with a large enough effect, not every such curve was filed as active;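 further: kinase came from lysate of stimulated human HepG2 cells; signal reports phosphorylation of biotinylated GST-cJun 1-79 at Ser73 with 10 µM ATP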)
How it was run: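 JNK3 came from HepG2 lysates pre-activated with IL-1beta and TNF-alpha and phosphorylated biotinylated GST-cJun (1-79) at 10 uM ATP, pH 7.6, room temperature. Compounds were titrated. AlphaScreen signal used anti-phospho-cJun (Ser73) antibody.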

[7] = target: 3',5'-cyclic-AMP phosphodiesterase 4B (Homo sapiens) (UniProt Q07343); assay: qHTS Assay for Inhibitors of PDE-IV (AID 607; active means well fitted activation curve with a large enough effect in the main read-out, with a control signal flat, not every such curve was filed as active)
3',5'-cyclic-AMP phosphodiesterase 4B (Homo sapiens), sequence (Q07343 whole entry, looked up): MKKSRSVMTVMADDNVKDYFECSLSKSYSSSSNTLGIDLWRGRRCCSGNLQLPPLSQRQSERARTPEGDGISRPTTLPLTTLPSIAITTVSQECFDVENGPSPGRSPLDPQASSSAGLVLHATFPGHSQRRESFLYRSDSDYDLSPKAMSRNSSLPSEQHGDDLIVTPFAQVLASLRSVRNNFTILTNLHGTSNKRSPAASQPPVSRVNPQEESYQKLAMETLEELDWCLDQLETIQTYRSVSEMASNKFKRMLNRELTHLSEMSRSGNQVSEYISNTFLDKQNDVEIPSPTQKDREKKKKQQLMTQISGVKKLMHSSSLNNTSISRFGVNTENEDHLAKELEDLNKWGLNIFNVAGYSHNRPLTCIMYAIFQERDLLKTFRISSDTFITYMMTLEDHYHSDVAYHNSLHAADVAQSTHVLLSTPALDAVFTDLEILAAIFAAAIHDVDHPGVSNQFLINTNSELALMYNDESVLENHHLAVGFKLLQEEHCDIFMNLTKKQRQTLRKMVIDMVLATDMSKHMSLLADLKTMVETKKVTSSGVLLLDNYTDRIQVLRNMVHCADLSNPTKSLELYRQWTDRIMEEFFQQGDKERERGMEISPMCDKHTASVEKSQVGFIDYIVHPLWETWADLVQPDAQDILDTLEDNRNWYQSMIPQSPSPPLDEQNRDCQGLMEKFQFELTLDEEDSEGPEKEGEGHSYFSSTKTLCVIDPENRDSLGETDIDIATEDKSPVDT
How it was run: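 Live HEK293 cells with a modified cyclic nucleotide-gated (CNG) channel report intracellular cAMP via membrane-potential dye fluorescence (ex 535/em 590 nm). Endogenous PDE-IV was targeted. Compounds were tested at up to 22.9 uM final; RO 20-1724 100 uM served as control.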

[8] = target: Cytochrome P450 3A4 (Homo sapiens) (UniProt P08684); assay: qHTS Assay for Inhibitors and Substrates of Cytochrome P450 3A4 (AID 884); further: nearly all actives have a fitted effect of over 50% in size
Cytochrome P450 3A4 (Homo sapiens), sequence (P08684 whole entry, looked up): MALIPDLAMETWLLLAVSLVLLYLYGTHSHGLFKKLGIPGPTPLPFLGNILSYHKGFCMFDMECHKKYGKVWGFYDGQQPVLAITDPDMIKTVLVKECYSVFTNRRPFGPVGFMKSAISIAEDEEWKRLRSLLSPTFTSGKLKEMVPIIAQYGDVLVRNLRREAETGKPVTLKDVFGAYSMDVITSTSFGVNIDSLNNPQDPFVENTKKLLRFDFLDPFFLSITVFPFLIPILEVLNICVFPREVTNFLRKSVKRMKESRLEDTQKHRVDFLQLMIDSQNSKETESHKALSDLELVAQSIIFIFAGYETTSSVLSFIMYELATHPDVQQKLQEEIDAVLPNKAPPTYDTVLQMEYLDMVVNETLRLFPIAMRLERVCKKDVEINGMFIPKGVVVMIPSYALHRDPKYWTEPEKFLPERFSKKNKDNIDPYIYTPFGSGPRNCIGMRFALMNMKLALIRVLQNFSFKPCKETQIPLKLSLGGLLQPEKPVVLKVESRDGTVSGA
How it was run: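 20 nM human CYP3A4 with 25 uM Luciferin-PPXE (at KM) in 200 mM KPO4, preincubated 10 min with compound; NADPH regeneration started a 60 min RT reaction. Luciferin detected by luminescence, normalized to 57 uM ketoconazole as full inhibition.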

[9] = target: Cytochrome P450 2C9 (Homo sapiens) (UniProt P11712); assay: qHTS Assay for Inhibitors and Substrates of Cytochrome P450 2C9 (AID 883); further: nearly all actives have a fitted effect of over 60% in size
How it was run: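 CYP2C9 deoxyluciferin hydroxylation, 37C, 60 min with NADPH regeneration; 10nM enzyme, 100uM Luciferin-H (KM). Glo detection reagent stopped reaction; luminescence normalized to sulphaphenazole (57uM) full inhibition.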

[10] = target: Cytochrome P450 2D6 (Homo sapiens) (UniProt P10635); assay: qHTS Assay for Inhibitors and Substrates of Cytochrome P450 2D6 (AID 891); further: nearly all actives have a fitted effect of over 60% in size; further: potency means the concentration at half of the fitted maximal effect;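 on activity change, negative = inhibition: luciferin methyl ether substrate demethylated by CYP2D6 with NADPH regeneration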
How it was run: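 Human CYP2D6 (5 nM) with 30 uM Luciferin-ME EGE (at Km) in 100 mM KPO4, compound preincubated 10 min, then NADPH regeneration system for 60 min at room temperature. Luciferin read by luminescence; normalized to 1.43 uM quinidine.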

[11] = target: Cytochrome P450 2C19 (Homo sapiens) (UniProt P33261); assay: qHTS Assay for Inhibitors and Substrates of Cytochrome P450 2C19 (AID 899); further: nearly all actives have a fitted effect of over 60% in size
How it was run: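 In 50mM KPO4, the reaction held 5nM enzyme and KM-level (10uM) Luciferin-H EGE; it ran 60 min at 37C after NADPH regeneration and a 10 min compound preincubation. Luminescence values were scaled to 57uM ketoconazole as complete inhibition.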

[12] = target: Glucocorticoid receptor (Homo sapiens) (UniProt P04150); assay: GR-GFP Redistribution (AID 450;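 active means compounds whose dose series gives a full or clear partial fitted curve of increased nuclear translocation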; further: potency means the concentration at half of the fitted maximal effect); conditions: U2OS GR-GFP nuclear translocation, laser cytometry, 2 h
[13] = target: Guanine nucleotide-binding protein G(i) subunit alpha-1 (Homo sapiens) (UniProt P63096); assay: qHTS Assay for Inhibitors of RGS12 GoLoco Motif Activity (Green Fluorophore) (AID 879);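 further: negative values mean loss of peptide binding seen as reduced polarization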
Guanine nucleotide-binding protein G(i) subunit alpha-1 (Homo sapiens), sequence (P63096 whole entry, looked up): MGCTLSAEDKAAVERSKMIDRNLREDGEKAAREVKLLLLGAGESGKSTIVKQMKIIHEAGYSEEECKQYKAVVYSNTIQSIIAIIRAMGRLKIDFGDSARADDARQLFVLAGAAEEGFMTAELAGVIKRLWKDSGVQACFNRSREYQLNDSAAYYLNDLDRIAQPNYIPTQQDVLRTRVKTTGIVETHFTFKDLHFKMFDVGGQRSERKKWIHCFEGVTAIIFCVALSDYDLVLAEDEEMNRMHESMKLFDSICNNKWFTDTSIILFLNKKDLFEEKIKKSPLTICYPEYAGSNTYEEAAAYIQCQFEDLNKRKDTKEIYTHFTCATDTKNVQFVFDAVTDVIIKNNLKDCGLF
How it was run: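 Fluorescence polarization assay: 50 nM Gαi1 with 10 nM FITC-labeled RGS12 GoLoco peptide in 10 mM Tris pH 7.5, 150 mM NaCl, 0.1 mM GDP, 0.05% NP40, 10 min at room temperature with compound.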

[14] = qHTS Assay for Identification of Small Molecule Antagonists for Thrombopoietin (TPO) Signaling Pathway (AID 918); conditions: TPO-dependent cell signaling reporter, antagonist mode; further: potency means the concentration at half of the fitted maximal effect; nearly all actives have a fitted effect of over 60% in size
How it was run: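 Murine Ba/F3 cells stably expressing human TPO receptor and a Glycoprotein IIb promoter–luciferase reporter were IL-3-starved overnight, treated with compounds plus TPO (26 pM final, its EC50) for 24 hrs at 37 C, then read by luminescence.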

[15] = target: Pyruvate kinase (Leishmania mexicana) (UniProt Q27686); assay: qHTS Validation Assay for Inhibitors of Leishmania Mexicana Pyruvate Kinase (AID 945)
Pyruvate kinase (Leishmania mexicana), sequence (Q27686 2-499 E452W): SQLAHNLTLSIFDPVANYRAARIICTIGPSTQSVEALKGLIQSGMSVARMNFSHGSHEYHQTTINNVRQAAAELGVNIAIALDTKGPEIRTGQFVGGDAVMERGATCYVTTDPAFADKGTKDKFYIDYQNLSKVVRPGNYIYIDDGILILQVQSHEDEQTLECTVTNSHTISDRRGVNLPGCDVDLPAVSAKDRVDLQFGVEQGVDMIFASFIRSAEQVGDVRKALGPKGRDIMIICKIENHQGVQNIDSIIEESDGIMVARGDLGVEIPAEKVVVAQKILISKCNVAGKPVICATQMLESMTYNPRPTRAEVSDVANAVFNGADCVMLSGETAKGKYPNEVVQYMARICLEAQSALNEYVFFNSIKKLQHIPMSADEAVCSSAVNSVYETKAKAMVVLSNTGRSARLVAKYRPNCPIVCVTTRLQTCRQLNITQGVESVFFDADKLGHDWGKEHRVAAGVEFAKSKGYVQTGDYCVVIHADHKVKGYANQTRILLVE
How it was run: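 qHTS eight-point titrations against 0.2 nM LmPYK (E451W) in imidazole buffer pH 7.2 with 0.5 mM PEP, 0.1 mM ADP; 1 h, room temperature. Readout: PKLight luminescence, normalized to neutral DMSO wells.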

[16] = target: Pyruvate kinase PKM (Homo sapiens) (UniProt P14618); assay: qHTS Assay for Activators of Human Muscle Pyruvate Kinase (AID 954; active means well fitted curve in the direction sought with a large enough effect, not every such curve was filed as active)
Pyruvate kinase PKM (Homo sapiens), sequence (P14618 whole entry, looked up): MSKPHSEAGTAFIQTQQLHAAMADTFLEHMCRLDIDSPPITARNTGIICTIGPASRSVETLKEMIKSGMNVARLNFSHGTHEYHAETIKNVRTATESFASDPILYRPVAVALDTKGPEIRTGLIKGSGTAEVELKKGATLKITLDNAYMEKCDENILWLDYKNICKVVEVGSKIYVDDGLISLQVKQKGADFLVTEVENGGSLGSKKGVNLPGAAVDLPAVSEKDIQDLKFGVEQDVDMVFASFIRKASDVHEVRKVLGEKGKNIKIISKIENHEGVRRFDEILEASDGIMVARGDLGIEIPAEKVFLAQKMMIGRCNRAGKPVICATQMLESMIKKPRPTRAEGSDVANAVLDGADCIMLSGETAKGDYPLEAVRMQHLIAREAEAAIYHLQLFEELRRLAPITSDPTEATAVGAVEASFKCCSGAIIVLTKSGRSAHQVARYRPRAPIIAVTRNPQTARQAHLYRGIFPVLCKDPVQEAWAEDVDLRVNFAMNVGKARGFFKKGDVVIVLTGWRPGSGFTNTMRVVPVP
How it was run: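 Enzyme was run at intermediate activity so both inhibitors and activators could be detected. ATP formed from ADP and PEP by 0.1 nM human PKM2 during a 1 h room-temperature incubation was quantified by coupled luciferase luminescence.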

[17] = target: Alpha-galactosidase A (Homo sapiens) (UniProt P06280); assay: Counterscreen for Glucocerebrosidase Inhibitors: qHTS Assay for Human alpha-Galactosidase at pH 4.5 (AID 992)
Alpha-galactosidase A (Homo sapiens), sequence (P06280 whole entry, looked up): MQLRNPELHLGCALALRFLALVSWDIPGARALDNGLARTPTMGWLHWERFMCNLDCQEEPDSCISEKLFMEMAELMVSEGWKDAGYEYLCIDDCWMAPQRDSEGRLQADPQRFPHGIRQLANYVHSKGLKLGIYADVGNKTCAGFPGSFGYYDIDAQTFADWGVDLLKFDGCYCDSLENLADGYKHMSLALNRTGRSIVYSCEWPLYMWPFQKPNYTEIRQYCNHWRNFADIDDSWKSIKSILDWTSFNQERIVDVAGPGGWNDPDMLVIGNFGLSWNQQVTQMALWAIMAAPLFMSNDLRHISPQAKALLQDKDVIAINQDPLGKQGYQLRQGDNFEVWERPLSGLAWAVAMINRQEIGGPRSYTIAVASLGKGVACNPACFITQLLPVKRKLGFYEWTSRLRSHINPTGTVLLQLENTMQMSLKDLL
How it was run: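 Read-out is 4-methylumbelliferone fluorescence (365 nm excitation, 440 nm emission) after a pH 10 NaOH/glycine stop. Reactions held 2 nM enzyme and 80 uM substrate at pH 4.5 for 20 min at room temperature.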

[18] = target: alpha-glucosidase (Oryza sativa, rice) (UniProt Q653V4); assay: Counterscreen for Glucocerebrosidase Inhibitors: qHTS Assay for Rice alpha-Glucosidase at pH 5.0 (AID 997)
How it was run: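 Rice alpha-glucosidase (4 nM final) with 400 uM 4-methylumbelliferyl-alpha-D-glucopyranoside in citrate buffer pH 5.0, 20 min at room temperature, stopped at pH 10; fluorescence 365/440 nm, compounds 0.7 nM–77 uM, AC50 from Hill fits.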

[19] = qHTS Assay for Identification of Small Molecule Agonists for Thrombopoietin (TPO) Signaling Pathway (AID 917)
How it was run: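 Activators of TPO signaling were sought in murine Ba/F3 cells transfected with the human receptor, using a luciferase gene driven by the Glycoprotein IIb promoter; 24-hr compound exposure at 37 C alongside 26 pM TPO, in IL-3-free medium.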

[20] = qHTS Assay for Identification of Small Molecule Antagonists for NFkB Signaling Pathway (AID 895; active means well fitted inhibition curve with a large enough effect in the signal ratio, with a control signal flat, not every such curve was filed as active; the % refers to the signal ratio)
How it was run: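 NFkB-bla ME-180 cervical carcinoma cells with beta-lactamase reporter under NFkB response element; compounds added, then TNF alpha at 10 pM final (EC50), 5 h at 37 C. LiveBLAzer substrate 2 h, room temperature; emission 460/530 nm at 405 nm excitation.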

[21] = target: Muscarinic acetylcholine receptor M1 (Rattus norvegicus) (UniProt P08482); assay: qHTS Assay for Antagonists of Acetylcholine Muscarinic M1 Receptor: Measurement of IP-One Response (AID 944); further: nearly all actives have a fitted effect of over 75% in size
Muscarinic acetylcholine receptor M1 (Rattus norvegicus), sequence (P08482 whole entry, looked up): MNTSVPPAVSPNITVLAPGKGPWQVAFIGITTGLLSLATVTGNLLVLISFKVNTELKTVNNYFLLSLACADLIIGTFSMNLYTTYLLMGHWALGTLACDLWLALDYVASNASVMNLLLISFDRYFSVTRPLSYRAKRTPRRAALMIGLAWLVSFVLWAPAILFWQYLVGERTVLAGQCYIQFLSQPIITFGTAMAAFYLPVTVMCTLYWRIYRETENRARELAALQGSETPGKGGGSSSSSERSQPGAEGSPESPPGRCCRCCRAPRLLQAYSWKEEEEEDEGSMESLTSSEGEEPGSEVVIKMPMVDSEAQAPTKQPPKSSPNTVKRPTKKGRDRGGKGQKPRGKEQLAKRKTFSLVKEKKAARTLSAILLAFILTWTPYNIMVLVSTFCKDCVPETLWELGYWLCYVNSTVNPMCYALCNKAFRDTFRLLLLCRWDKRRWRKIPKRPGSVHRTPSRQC
How it was run: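 CHO cells expressing rat M1 receptor, recovered overnight, were pre-incubated 10 min with compound, then stimulated 30 min with carbachol at EC80 (200 nM) in LiCl-containing buffer, pH 7.4. IP1 accumulation was read by HTRF (620/665 nm).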

[22] = qHTS Assay for Identification of Small Molecule Agonists for Hypoxia Response Element Signaling Pathway (AID 914; active means well fitted activation curve with a large enough effect in the signal ratio, with a control signal flat, not every such curve was filed as active; the % refers to the signal ratio); conditions: ME-180 (cervical carcinoma) HRE-bla reporter, beta-lactamase ratio, CoCl2, 17 h; activation: active compounds read high
How it was run: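 Positive modulation of EC50 CoCl2-induced hypoxia response element signaling is measured in ME-180 cells with a beta-lactamase reporter. Compounds are titrated, incubation runs 17 hours, and %Activity derives from the blue/green ratio.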

For `O=C(Nc1ccccc1)N1CCC2(CC1)CCN(C(=O)c1ccco1)CC2`, the activity change, negative = inhibition [1] was -11.7%, the Potency [2] was 10 µM (active) and the activity change, negative = inhibition [3] was -5.38%. For the same compound, the activity, negative = inhibition [4] was 15.9%, the Potency [5] was greater than 46 µM and the Potency [6] was “inactive”. For the same compound, the Potency [7] was “inactive” and the Potency [8] was “inactive”.

In the case of `O=c1[nH]c(=O)n([C@H]2C[C@H](O)[C@H](CO)O2)cc1Br`, the activity change, negative = inhibition [1] is reported as 14.9% [at 38 µM], the Potency [2] is reported as “inactive” and the activity change, negative = inhibition [3] is reported as 2.6% [at 38 µM]. For the same compound, the activity, negative = inhibition [4] was 4.48% [at 38 µM], the Potency [6] was “inactive” and the Potency [7] was “inactive”. For the same compound, the Potency [9] was “inactive”, the Potency [10] was “inactive” and the Potency [11] was “inactive”.

In the case of `O=S(=O)(NCCNC/C=C\c1ccc(Br)cc1)c1cccc2cnccc12`, the activity change, negative = inhibition [1] is reported as 2.61% [at 38 µM], the Potency [2] is reported as 2 µM (active) and the activity change, negative = inhibition [3] is reported as -7.5% [at 38 µM]. The Potency [12] was greater than 46 µM, the Potency [5] was greater than 46 µM and the Potency [6] was “inactive”. For the same compound, the outcome [13] was “inactive”, the Potency [14] was 10 µM (active) and the outcome [15] was “inactive”. The outcome [16] was “inactive”, the outcome [17] was “inactive” and the Potency [18] was “inactive”.

With `CC(=O)[C@@H]1CC[C@@H]2[C@@H]3CC=C4C[C@H](OS(=O)(=O)O)CC[C@@]4(C)[C@H]3CC[C@]21C` the activity change, negative = inhibition [1] was 12.4% [at 38 µM], the Potency [2] was “inactive” and the activity change, negative = inhibition [3] was 1.64% [at 38 µM]. The Potency [12] was greater than 46 µM, the Potency [5] was greater than 46 µM and the Potency [6] was “inactive”. For the same compound, the Potency [7] was “inactive”, the outcome [13] was “inactive” and the outcome [19] was “inactive”. The outcome [15] was “inactive”, the outcome [16] was “inactive” and the Potency [18] was “inactive”.

In the case of `Cc1ccc(SCN2CCCCC2)cc1` (tested in a mixture with another compound), the activity change, negative = inhibition [1] is reported as -5.94%, the Potency [2] is reported as 3.98 µM (active) and the activity change, negative = inhibition [3] is reported as 16.7%. For the same compound, the Potency [12] was greater than 46 µM, the Potency [5] was greater than 9.22 µM and the Potency [6] was “inactive”. For the same compound, the Potency [7] was “inactive”.

In the case of `CC1(C)CCC(NC(=O)[C@H](N)CCC(=O)O)CC1`, the activity change, negative = inhibition [1] is reported as 5.34% [at 38 µM], the Potency [2] is reported as “inactive” and the activity change, negative = inhibition [3] is reported as 2.47% [at 38 µM]. The activity, negative = inhibition [4] was -7.41% [at 38 µM], the Potency [12] was greater than 46 µM and the Potency [7] was “inactive”. For the same compound, the outcome [13] was “inactive”, the Potency [20] was “inactive” and the outcome [19] was “inactive”. The Potency [21] was “inactive”, the outcome [15] was “inactive” and the outcome [16] was “inactive”. For the same compound, the outcome [17] was “inactive” and the Potency [18] was “inactive”.

With `CN1CCc2cc(Cl)c(O)cc2[C@H](c2ccccc2)C1` the activity change, negative = inhibition [1] was 15.7% [at 38 µM], the Potency [2] was 31.6 µM (active) and the activity change, negative = inhibition [3] was -3.81% [at 38 µM]. The activity, negative = inhibition [4] was 19.6% [at 38 µM], the Potency [12] was greater than 46 µM and the Potency [6] was “inactive”. The Potency [7] was “inactive”, the outcome [13] was “inactive” and the Potency [8] was “inactive”. For the same compound, the Potency [10] was 0.631 µM (active), the activation [22] was -21.3% and the Potency [21] was “inactive”. For the same compound, the outcome [15] was “inactive”, the outcome [16] was “inactive” and the Potency [18] was “inactive”.

Reference: PubChem BioAssay (NCATS)
